Source: PubChem
This is a sample that favours compounds with a hit; in the whole collection about 6.5% have one here.
HCMV inh: qHTS Assay for inhibitors of the human cytomegalovirus (HCMV). AID 1259415, 2018. 410,000 tested, 4.5% active. HFF cells, HCMV-luciferase reporter, 72 h; active compounds read low. activity change, negative = inhibition, % at 57.5 µM; in the data active = activity change below about -60%; inconclusive = no clear call, values can overlap the other calls; inactive = above about -39%
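Cell-based, HFFs, 1000 cells/well, 16 h 37C; cpds in DMSO + HCMV-luc, MOI 1 PFU/cell; 72 h 37C; OneGlo luminescence after 5 min RT; norm. to buffer vs Salinomycin 10uM.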
Vaccinia mCherry: qHTS for Stage-Specific Inhibitors of Vaccinia Orthopoxvirus: mCherry Reporter Primary qHTS. Vaccinia virus mCherry reporter infection, fluorescence. Potency, µM (top dose mostly 36.5 µM), for the others: top-dose activity change, negative = inhibition, most hits filed as inhibitors. 310,000 tested, 0.63% active. AID 720579, 2013; calls by dose curve; tested in A549 cells; note: potency is the fitted concentration of half-maximal effect; nearly all actives have a fitted effect of over 35% in size
LASV entry inh: qHTS for Inhibitors of binding or entry into cells for Lassa Virus. Lassa virus pseudotype entry inhibition, cell reporter. Potency, µM (titrated, usually from 37.9 µM), for inactives: top-dose activity change, negative = inhibition, hits mostly inhibitors. 300,000 tested, 1.2% active. AID 540256, 2011; calls by dose curve; tested in HEK293 cells; note: potency is the fitted concentration of half-maximal effect; nearly all actives have a fitted effect of over 50% in size
FMDV inh: High Throughput Screening for Foot and Mouth Disease Virus Antivirals. 410,000 tested, 1.2% active. Potency, µM (top dose mostly 57.9 µM), without a hit: at the highest dose activity change, negative = inhibition, usual class: inhibitors. AID 1159524, 2015. FMDV antiviral cell-based qHTS; calls by dose curve; tested in HEK293T cells; note: read-out not given here; potency is the fitted concentration of half-maximal effect; nearly all actives have a fitted effect of over 45% in size
Marburg entry inh: qHTS for inhibitors of binding or entry into cells for Marburg Virus | AID 540276, 2011 | 300,000 tested, 1.8% active | Marburg virus pseudotyped entry inhibition, cell reporter | Potency, µM (titrated, usually from 37.8 µM), for the others: top-dose activity change, negative = inhibition, hits mostly inhibitors; calls by dose curve; tested in HEK293 cells; note: potency is the fitted concentration of half-maximal effect
VACV Venus inh: qHTS for Stage-Specific Inhibitors of Vaccinia Orthopoxvirus: Venus Reporter Primary qHTS | Potency, µM (highest dose often 36.5 µM), without a hit: top-dose activity change, negative = inhibition, hits mostly inhibitors | 330,000 tested, 0.46% active | Vaccinia virus Venus reporter expression, fluorescence; calls by dose curve; tested in A549 cells; note: potency is the fitted concentration of half-maximal effect; nearly all actives have a fitted effect of over 30% in size
Active calls of the source: *; i = inactive; ? = inconclusive; . = not tested or not shown; + = active, no number; [ ] = remark or other dose. % is set by controls: 0 for no effect and ±100 for the full control effect.

SMILES	HCMV inh	Vaccinia mCherry	LASV entry inh	FMDV inh	Marburg entry inh	VACV Venus inh
CCOc1ccc(C(C(=O)NCC2CCCO2)N(Cc2cccc(OC)c2)C(=O)c2snc(C(N)=O)c2N)cc1 (stereo not given)	15	-15%	.	3%	?	-22%
CN(C)S(=O)(=O)c1cccc(NC(=O)CCc2nc3sc4c(c3c(=O)[nH]2)CCCC4)c1	-67*	.	.	?	.	.
CCOc1ccc(Cc2onc3c2C(=O)CC(C)(C)C3)cc1OCC	25	-16%	-34%	?	-15%[46.1 µM]	-5%
Cc1cccc(NC(=O)c2nc[nH]c2C(=O)N[C@H](C)c2ccccc2)c1	-2	28µM*	.	-25%	.	?
CCN1CCN(C(=S)c2ccc(-c3ccccc3)cc2)CC1	-81*	.	.	-28%	.	.
CCCC[C@@H](CNC)NC[C@H](NCCCCC1CCCCC1)C(C)C	-99*	-25%	.	-8%	.	?
COC(=O)[C@](NC(C)=O)(Nc1nc2ccc(S(C)(=O)=O)cc2s1)C(F)(F)F	.	.	.	.	0%	.
COc1ccc(CN(C(=O)CSc2nnc(-c3ccccc3C)o2)c2ccc(F)cc2)cc1	-75*	.	-17%	?	?	-10%
O=C(CC1Sc2ccccc2NC1=O)NCc1ccccc1 (stereo not given)	?	i	-22%[46.1 µM]	-2%	0%[46.1 µM]	-4%
O=C(Cc1ccc(N2CCNC2=O)cc1)N1CCCC(Nc2cccc(F)c2)C1 (stereo not given)	-32	.	.	-8%	.	.
Cc1cc2cc(CCNC(=O)c3cccs3)c(=O)[nH]c2cc1C	-99*	-22%	?	5%	-6%	-23%
COc1ccc(C(=O)NC(=S)NNC(=O)COc2ccccc2)cc1	-22	?	18%	28µM*	?	-15%
Oc1[nH]c2ccc(Br)cc2c1N=NC(=S)N1CCOCC1	-100*	.	.	3.2µM*	.	.
CC(C)(C)c1ccc(CSc2cnn(C(C)(C)C)c(=O)c2Cl)cc1	-78*	-17%	.	?	.	?
COc1cc(/C=N/NC(=S)NCc2ccccc2)ccc1OCC#N	-18	?	?	0%	?	-23%
CC(NC(=O)C1CCOCC1)c1nnc2n1CCN(Cc1ccc3ccccc3c1)CC2 (stereo not given)	.	-15%	.	-17%	.	-2%
S=C(NCCc1ccccc1)Nc1ccccc1N1CCOCC1	-21	-11%	-14%[46.1 µM]	0%	?	-14%
CCOc1ccc(NC(=O)Cc2cccc3ccccc23)c([N+](=O)[O-])c1	-74*	-18%	4%	-15%	2%[46.1 µM]	-4%
O=C(NCc1ccco1)c1ccc(COc2ccccc2Cl)cc1	-28	.	-19%	-13%	-3%	?
COc1ccc(CNCCC(c2ccc3c(c2)OCO3)c2ccccc2OC)cc1 (stereo not given)	-106*	?	?	-31%	?	?
CN(C)c1ccc(-c2ccc3ncnc(NC4CC4)c3c2)cc1	.	.	.	-11%	.	.
CCOC(=O)c1c(C)[nH]c(C(=O)OCC(=O)N2c3ccccc3CC2C)c1C (stereo not given)	-30	?	?	?	?	-28%
CC(C)(C)CC(C)(C)N=C1Nc2ccc([N+](=O)[O-])cc2N[C@]12C[C@H]1CCCC(=O)N3CC[C@@H](C2)[C@@H]13	.	i	.	.	.	-9%
O=C1c2ccccc2C(=O)C1c1ccc(O)cc1	-61*	-6%	-24%[46.1 µM]	4%	9%[46.1 µM]	12%
CCc1ccc(-c2cc(C(F)(F)F)n3nc(C(=O)Nc4cnn(Cc5ccc(C)cc5)c4)cc3n2)s1	.	.	?	-19%	9.2µM*	.
Cc1nc(N2CCCCC2)sc1C(=O)c1ccc(SCCO)c([N+](=O)[O-])c1	?	?	?	32µM*	?	-23%
Cc1ccc(NC(=O)c2cccc3ccccc23)cc1	69	i	26%	56%	9%	-10%
O=C(Nc1cccc(O)c1)c1noc2c1CCCCC2	-61*	-15%	?	.	?	-10%
O=C(Cc1ccccc1)NCCSCc1ccco1	-13	-21%	0%	.	4%	0%
